Experimental findings from PubChem BioAssay (EPA / NIEHS) are described below.

Usually AC50 stands for the midpoint of the concentration-response curve, whichever way the signal moves.

Results filed as inconclusive are left out. The source made the active and inactive calls. How the source made its calls, unless noted: active means hit-call score of the fitted dose curve at least 0.9, where 1 is the maximum; inactive means score below 0.9.

Test [1] can be described thus: ATG_TCF_b_cat_CIS: Attagene CIS-FACTORIAL HepG2 Assay for human T-Cell-Factor with beta-catenin (TCF/b-cat) (AID 2282965). The note with it: HepG2 TCF/beta-catenin cis-reporter transcription, actives raise or lower the signal. Put shortly: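 HepG2 cells transiently transfected with multiple cis-promoter-regulated reporter transcription units, so endogenous transcription factor activity is measured. Reporter mRNA read 24 hours after dosing by RT-PCR, fluorescent labelling and capillary electrophoresis; bidirectional fitting against DMSO.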

A short description of test [2]: ATG_TAL_CIS: Attagene CIS-FACTORIAL HepG2 Assay for human TAL Basal Promoter (AID 2282966).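 Further: background control endpoint measuring basal TAL promoter reporter mRNA not a specific factor.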 Particulars: HepG2 Attagene cis-factorial TAL promoter reporter; actives raise or lower the signal. Put shortly:
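RT-PCR plus capillary electrophoresis quantifies reporter mRNA induction in transiently transfected HepG2 cells after 24 h chemical treatment. DMSO serves as negative control and baseline for bidirectional fitting.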

Test [3] in a line: ATG_TGFb_CIS: Attagene CIS-FACTORIAL HepG2 Assay for human Transforming Growth Factor (TGF) (AID 2282967). Particulars: HepG2 Attagene CIS TGFb reporter, mRNA transcription; actives raise or lower the signal. In a few lines: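 Transient MRTU transfection of HepG2 (FuGene 6). Dose 24 h. TriZol RNA, oligo(dT) RT, PCR, 6-FAM primer extension, HpaI cut, CE. Bidirectional fit, DMSO = baseline.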

Test [4] can be described thus: ATG_VDRE_CIS: Attagene CIS-FACTORIAL HepG2 Assay for human Vitamin D Receptor Element (VDRE) (AID 2282968). Particulars: HepG2 VDRE cis-reporter transcription, actives raise or lower the signal. In a few lines:
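RT-PCR/CE readout of reporter mRNA; HepG2, transient transfection, 24 h dosing; DMSO baseline; bidirectional analysis.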

The target in test [5] is Estrogen receptor (Homo sapiens) (UniProt P03372). Kind of test: ATG_ERa_TRANS: Attagene TRANS-FACTORIAL HepG2 Assay for human Estrogen Receptor alpha (ERa) (AID 2282970; active means hit-call score of the fitted dose curve at least 0.9, where 1 is the maximum). Particulars: HepG2 Attagene TRANS ERa GAL4 reporter, mRNA. In a few lines:
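Cells: HepG2, transiently transfected. Construct: GAL4-UAS reporter units regulated by exogenous NR-Gal4 chimeras. Time: 24 h. Detection: reporter mRNA by RT-PCR, capillary electrophoresis, fluorescence. Baseline: DMSO, upward fitting.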

The target in test [6] is X-box-binding protein 1 (Homo sapiens) (UniProt P17861). Kind of test: ATG_Xbp1_CIS: Attagene CIS-FACTORIAL HepG2 Assay for human X-box Binding Protein 1 (XBP1) (AID 2282972). The note with it: HepG2 XBP1 cis-element reporter, Attagene multiplex; actives raise or lower the signal. Put shortly: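 Fluorescence-labelled cDNA fragments from reporter transcripts, separated by capillary electrophoresis, give the signal. Source: HepG2 cells transfected with promoter-driven reporter units, harvested 24 h post-dose. DMSO served as reference for bidirectional curve fitting.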

A short description of test [7]: ATG_M_19_TRANS: Attagene TRANS-FACTORIAL HepG2 Assay for M19 Transcription Factor (Internal Marker) (AID 2282974; active means hit-call score of the fitted dose curve at least 0.9, where 1 is the maximum). The note with it: HepG2 Attagene TRANS-FACTORIAL M19 internal marker reporter. In a few lines:
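Multiplexed TRANS format: HepG2 liver cells bearing transient GAL4-UAS reporter units, chemical treatment 24 h, reporter transcripts quantified by RT-PCR plus capillary electrophoresis. DMSO defines baseline.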

The target of test [8] is Glucocorticoid receptor (Homo sapiens) (UniProt P04150). Kind of test: ATG_GR_TRANS: Attagene TRANS-FACTORIAL HepG2 Assay for human Glucocorticoid Receptor (GR) (AID 2282978; active means hit-call score of the fitted dose curve at least 0.9, where 1 is the maximum;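 further: activators score as hits since higher reporter transcript over DMSO is fitted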). The note with it: HepG2 Attagene TRANS GR reporter, mRNA transcription. In a few lines:
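Transiently transfected HepG2 cells express chimeric NR-GAL4 proteins acting on GAL4-UAS reporter units. Compounds are applied for 24 h. mRNA induction over DMSO is measured by capillary electrophoresis.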

For test [9], the target named is Oxysterols receptor LXR-alpha (Homo sapiens) (UniProt Q13133). The test can be described thus: ATG_LXRa_TRANS: Attagene TRANS-FACTORIAL HepG2 Assay for human Liver X Receptor alpha (LXRa) (AID 2282980; active means hit-call score of the fitted dose curve at least 0.9, where 1 is the maximum). Particulars: HepG2 Attagene TRANS reporter, LXRa transactivation. Put shortly:
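Chemical-induced reporter mRNA measured by RT-PCR with fluorescent labelling and capillary electrophoresis after 24 h dosing of transiently transfected HepG2 cells expressing exogenous NR-Gal4 chimeras; increases scored against DMSO baseline.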

The nature of test [10]: ATG_M_06_TRANS: Attagene TRANS-FACTORIAL HepG2 Assay for M06 Transcription Factor (Internal Marker) (AID 2282983; active means hit-call score of the fitted dose curve at least 0.9, where 1 is the maximum). The note with it: HepG2 Attagene TRANS M06 internal marker reporter. Put shortly: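 Cells: HepG2, transient multi-reporter transfection. Exposure: 24 h. Detection: RT-PCR, 6-FAM labelling, HpaI digestion (2 h, 37 °C), capillary electrophoresis. Baseline: DMSO.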

A short description of test [11]: ATG_M_32_TRANS: Attagene TRANS-FACTORIAL HepG2 Assay for M32 Transcription Factor (Internal Marker) (AID 2282984; active means hit-call score of the fitted dose curve at least 0.9, where 1 is the maximum;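 further: transcript level of a background control reporter unit measured by RT-PCR and capillary electrophoresis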). The note with it: HepG2 Attagene TRANS M32 internal marker reporter. Put shortly: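 Human hepatoma HepG2, transient MRTU transfection, 24 h treatment. RNA → RT-PCR → fluorescent primer extension → HpaI digest (2 h, 37 C) → CE. Positive-direction fit vs DMSO.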

Test [12] addresses Nuclear receptor subfamily 4 group A member 2 (Homo sapiens) (UniProt P43354). The test can be described thus: ATG_NURR1_TRANS: Attagene TRANS-FACTORIAL HepG2 Assay for human Nuclear Receptor Related Protein 1 (NURR1) (AID 2282985; active means hit-call score of the fitted dose curve at least 0.9, where 1 is the maximum). The note with it: HepG2 Attagene TRANS reporter, mRNA readout. Put shortly:
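After 24 h chemical dosing, total RNA from transiently transfected HepG2 cells was reverse-transcribed and reporter cDNA PCR-amplified, FAM-labelled and analysed by capillary electrophoresis. Activity fitted in positive direction, DMSO as negative control.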

In test [13] the target is Transcriptional activator Myb (Homo sapiens) (UniProt P10242). Kind of test: ATG_Myb_CIS: Attagene CIS-FACTORIAL HepG2 Assay for human Myeloblastosis (Myb) Proto-Oncogene Transcription Factor (AID 2282986). Particulars: HepG2 Attagene CIS-FACTORIAL Myb reporter transcription; actives raise or lower the signal. Put shortly: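 Using HepG2 liver cells bearing transiently transfected cis-promoter reporter constructs, the assay measures induction or loss of reporter mRNA after 24 hours of dosing. Detection used fluorescently labeled RT-PCR products separated by capillary electrophoresis.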

The target in test [14] is Steroid hormone receptor ERR1 (Homo sapiens) (UniProt P11474). Kind of test: ATG_ERRa_TRANS: Attagene TRANS-FACTORIAL HepG2 Assay for human Estrogen-Related Receptor alpha (ERRa) (AID 2282971; active means hit-call score of the fitted dose curve at least 0.9, where 1 is the maximum). Particulars: HepG2 Attagene TRANS reporter, ERRa transactivation. In a few lines:
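Reporter transcripts from ERRa-Gal4 chimera activity measured in transiently transfected human HepG2 cells 24 hours after dosing, using RT-PCR with 6-FAM primer extension, HpaI digestion and capillary electrophoresis; DMSO is baseline.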

The target in test [15] is Bile acid receptor (Homo sapiens) (UniProt Q96RI1). The test can be described thus: ATG_FXR_TRANS: Attagene TRANS-FACTORIAL HepG2 Assay for Farnesoid X Receptor (FXR) (AID 2282979; active means hit-call score of the fitted dose curve at least 0.9, where 1 is the maximum;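 further: hits raise reporter mRNA above DMSO so AC50 marks FXR activation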). The note with it: HepG2 Attagene TRANS FXR-GAL4 reporter transcription. In a few lines:
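Reporter transcripts from transfected HepG2 cells were measured 24 h after dosing, using RT-PCR with capillary electrophoresis of 6-FAM-labelled fragments. The read-out reflects activity of exogenous FXR-Gal4 chimera on GAL4-UAS units, with induction relative to DMSO.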

Test [16] concerns the target Hepatocyte nuclear factor 4-alpha (Homo sapiens) (UniProt P41235). Kind of test: ATG_HNF4a_TRANS: Attagene TRANS-FACTORIAL HepG2 Assay for human Hepatocyte Nuclear Factor 4 alpha (HNF4a) (AID 2282982; active means hit-call score of the fitted dose curve at least 0.9, where 1 is the maximum). Particulars: HepG2 HNF4a transactivation reporter, mRNA readout. In a few lines:
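Cells used were human HepG2, transiently carrying GAL4-UAS reporter units read out against exogenous NR-GAL4 chimeras. Reporter transcript levels after 24 h dosing were quantified by fluorescent RT-PCR and capillary electrophoresis.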

Test [17] in a line: ATG_GAL4_TRANS: Attagene TRANS-FACTORIAL HepG2 Assay for GAL4 (Internal Marker) (AID 2282976; active means hit-call score of the fitted dose curve at least 0.9, where 1 is the maximum). Particulars: HepG2 Attagene TRANS GAL4 internal marker reporter. In a few lines: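 In transfected human HepG2 liver cells dosed 24 h, GAL4 reporter mRNA serves as a baseline marker. Detection by RT-PCR with fluorescent capillary electrophoresis, activity fitted upward relative to DMSO.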

Test [18] addresses Oxysterols receptor LXR-beta (Homo sapiens) (UniProt P55055). Kind of test: ATG_LXRb_TRANS: Attagene TRANS-FACTORIAL HepG2 Assay for human Liver X Receptor beta (LXRb) (AID 2282981; active means hit-call score of the fitted dose curve at least 0.9, where 1 is the maximum). The note with it: HepG2 Attagene TRANS GAL4-LXRb reporter, mRNA. Put shortly:
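In this TRANS format, exogenous chimeric NR-Gal4 protein activity, not endogenous factors, drives reporter expression in transfected human HepG2 cells. Exposure lasted 24 h; reporter mRNA was read by fluorescent capillary electrophoresis.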

Sequence of X-box-binding protein 1 (Homo sapiens) (P17861 whole entry, looked up, the tested form may be a part): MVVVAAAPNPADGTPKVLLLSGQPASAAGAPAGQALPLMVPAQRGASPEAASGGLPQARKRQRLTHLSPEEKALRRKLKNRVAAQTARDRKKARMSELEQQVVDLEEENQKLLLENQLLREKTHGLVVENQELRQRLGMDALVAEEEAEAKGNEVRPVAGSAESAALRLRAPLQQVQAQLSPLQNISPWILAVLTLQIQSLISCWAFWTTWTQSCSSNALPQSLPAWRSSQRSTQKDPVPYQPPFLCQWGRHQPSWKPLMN
Sequence of Transcriptional activator Myb (Homo sapiens) (P10242 whole entry, looked up): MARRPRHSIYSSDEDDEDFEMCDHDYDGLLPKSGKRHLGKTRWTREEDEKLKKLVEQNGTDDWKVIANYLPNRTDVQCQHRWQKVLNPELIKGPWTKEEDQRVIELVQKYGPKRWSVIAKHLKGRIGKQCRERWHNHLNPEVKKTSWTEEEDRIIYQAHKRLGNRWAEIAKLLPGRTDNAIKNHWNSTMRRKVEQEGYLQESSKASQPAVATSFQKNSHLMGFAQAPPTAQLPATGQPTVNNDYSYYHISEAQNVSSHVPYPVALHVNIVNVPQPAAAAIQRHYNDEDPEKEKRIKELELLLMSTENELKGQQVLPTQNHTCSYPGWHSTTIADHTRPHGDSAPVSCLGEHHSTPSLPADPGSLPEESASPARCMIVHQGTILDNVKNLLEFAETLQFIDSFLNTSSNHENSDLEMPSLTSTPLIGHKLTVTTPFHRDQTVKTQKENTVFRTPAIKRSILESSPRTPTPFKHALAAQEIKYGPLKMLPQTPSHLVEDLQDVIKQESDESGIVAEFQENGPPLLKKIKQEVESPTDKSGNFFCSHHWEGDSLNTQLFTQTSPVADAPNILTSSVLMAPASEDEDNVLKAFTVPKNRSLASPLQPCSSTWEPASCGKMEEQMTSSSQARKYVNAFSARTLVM
Sequence of Nuclear receptor subfamily 4 group A member 2 (Homo sapiens) (P43354 whole entry, looked up): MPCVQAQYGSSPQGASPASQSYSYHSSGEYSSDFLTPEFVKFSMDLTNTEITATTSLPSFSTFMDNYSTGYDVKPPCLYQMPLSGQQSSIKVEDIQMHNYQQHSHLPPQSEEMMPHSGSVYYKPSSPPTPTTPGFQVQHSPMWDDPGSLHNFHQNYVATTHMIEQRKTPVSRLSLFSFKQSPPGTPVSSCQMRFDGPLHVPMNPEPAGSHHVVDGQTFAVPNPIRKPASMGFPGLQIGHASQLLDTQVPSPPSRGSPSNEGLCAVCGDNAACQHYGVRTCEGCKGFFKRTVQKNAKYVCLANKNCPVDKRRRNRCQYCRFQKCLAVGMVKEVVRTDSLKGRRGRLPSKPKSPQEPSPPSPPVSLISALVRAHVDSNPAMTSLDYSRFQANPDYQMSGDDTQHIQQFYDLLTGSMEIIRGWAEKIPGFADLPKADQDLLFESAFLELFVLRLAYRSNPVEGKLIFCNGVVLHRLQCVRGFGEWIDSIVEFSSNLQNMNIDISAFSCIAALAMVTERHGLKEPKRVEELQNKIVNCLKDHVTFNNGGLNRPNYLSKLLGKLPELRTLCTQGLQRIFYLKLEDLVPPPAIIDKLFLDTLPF
Sequence of Estrogen receptor (Homo sapiens) (P03372 whole entry, looked up, the tested form may be a part): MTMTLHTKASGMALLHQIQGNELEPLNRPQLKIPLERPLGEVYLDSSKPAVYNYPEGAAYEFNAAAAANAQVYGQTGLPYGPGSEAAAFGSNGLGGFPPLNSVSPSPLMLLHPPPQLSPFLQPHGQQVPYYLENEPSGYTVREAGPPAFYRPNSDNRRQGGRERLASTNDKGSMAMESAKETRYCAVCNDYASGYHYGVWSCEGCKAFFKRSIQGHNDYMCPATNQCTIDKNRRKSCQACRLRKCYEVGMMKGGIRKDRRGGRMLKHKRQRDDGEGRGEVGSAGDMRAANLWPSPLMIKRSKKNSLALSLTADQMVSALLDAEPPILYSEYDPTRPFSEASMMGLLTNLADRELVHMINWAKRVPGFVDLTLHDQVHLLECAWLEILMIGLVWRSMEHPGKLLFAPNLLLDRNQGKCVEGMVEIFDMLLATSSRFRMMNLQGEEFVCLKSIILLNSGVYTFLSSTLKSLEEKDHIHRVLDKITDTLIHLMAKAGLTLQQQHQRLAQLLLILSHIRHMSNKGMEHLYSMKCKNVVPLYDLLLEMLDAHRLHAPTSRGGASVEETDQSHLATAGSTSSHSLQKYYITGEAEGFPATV
Sequence of Glucocorticoid receptor (Homo sapiens) (P04150 whole entry, looked up, the tested form may be a part): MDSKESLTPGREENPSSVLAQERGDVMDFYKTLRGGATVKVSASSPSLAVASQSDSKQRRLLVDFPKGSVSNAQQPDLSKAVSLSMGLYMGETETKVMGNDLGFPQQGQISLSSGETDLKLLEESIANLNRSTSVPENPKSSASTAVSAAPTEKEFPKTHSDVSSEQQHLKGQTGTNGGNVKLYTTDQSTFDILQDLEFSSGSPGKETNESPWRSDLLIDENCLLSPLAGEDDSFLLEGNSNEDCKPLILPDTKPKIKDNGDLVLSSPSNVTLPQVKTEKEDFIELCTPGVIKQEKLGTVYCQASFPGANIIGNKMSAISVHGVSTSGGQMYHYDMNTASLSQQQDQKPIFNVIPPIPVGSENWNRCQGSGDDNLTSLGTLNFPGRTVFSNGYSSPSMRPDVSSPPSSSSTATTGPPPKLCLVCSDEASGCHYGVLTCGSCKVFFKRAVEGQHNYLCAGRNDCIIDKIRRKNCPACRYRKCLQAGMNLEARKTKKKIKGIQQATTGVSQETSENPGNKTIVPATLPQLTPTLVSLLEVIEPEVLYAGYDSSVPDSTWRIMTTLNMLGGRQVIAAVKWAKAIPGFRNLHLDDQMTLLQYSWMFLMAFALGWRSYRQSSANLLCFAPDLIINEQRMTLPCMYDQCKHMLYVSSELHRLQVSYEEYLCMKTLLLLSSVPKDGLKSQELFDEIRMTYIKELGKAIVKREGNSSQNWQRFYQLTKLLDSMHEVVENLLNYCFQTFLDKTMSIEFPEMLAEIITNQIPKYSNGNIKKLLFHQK
Sequence of Hepatocyte nuclear factor 4-alpha (Homo sapiens) (P41235 whole entry, looked up, the tested form may be a part): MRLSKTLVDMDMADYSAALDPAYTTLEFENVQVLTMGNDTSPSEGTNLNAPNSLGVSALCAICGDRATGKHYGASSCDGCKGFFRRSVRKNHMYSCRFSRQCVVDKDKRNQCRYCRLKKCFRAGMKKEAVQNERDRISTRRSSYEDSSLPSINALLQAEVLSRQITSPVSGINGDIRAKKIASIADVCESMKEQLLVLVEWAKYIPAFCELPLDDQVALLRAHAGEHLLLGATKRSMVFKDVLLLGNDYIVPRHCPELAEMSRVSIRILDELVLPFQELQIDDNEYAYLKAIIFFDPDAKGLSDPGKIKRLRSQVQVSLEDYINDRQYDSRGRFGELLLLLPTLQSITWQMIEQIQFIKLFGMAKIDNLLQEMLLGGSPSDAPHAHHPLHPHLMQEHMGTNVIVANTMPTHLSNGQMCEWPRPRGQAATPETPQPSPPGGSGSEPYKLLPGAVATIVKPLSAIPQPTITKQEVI
Sequence of Oxysterols receptor LXR-alpha (Homo sapiens) (Q13133 whole entry, looked up, the tested form may be a part): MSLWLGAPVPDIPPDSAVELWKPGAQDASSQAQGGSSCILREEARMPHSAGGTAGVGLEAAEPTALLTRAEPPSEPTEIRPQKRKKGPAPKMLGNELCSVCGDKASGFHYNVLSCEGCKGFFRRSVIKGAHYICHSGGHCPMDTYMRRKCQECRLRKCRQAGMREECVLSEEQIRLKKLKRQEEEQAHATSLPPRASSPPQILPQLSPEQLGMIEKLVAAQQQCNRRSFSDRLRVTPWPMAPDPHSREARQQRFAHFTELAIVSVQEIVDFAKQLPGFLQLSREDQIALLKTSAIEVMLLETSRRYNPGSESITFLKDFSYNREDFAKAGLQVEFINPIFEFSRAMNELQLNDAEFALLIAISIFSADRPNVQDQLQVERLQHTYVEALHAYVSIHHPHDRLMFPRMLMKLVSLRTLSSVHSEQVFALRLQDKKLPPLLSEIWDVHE
Sequence of Bile acid receptor (Homo sapiens) (Q96RI1 whole entry, looked up, the tested form may be a part): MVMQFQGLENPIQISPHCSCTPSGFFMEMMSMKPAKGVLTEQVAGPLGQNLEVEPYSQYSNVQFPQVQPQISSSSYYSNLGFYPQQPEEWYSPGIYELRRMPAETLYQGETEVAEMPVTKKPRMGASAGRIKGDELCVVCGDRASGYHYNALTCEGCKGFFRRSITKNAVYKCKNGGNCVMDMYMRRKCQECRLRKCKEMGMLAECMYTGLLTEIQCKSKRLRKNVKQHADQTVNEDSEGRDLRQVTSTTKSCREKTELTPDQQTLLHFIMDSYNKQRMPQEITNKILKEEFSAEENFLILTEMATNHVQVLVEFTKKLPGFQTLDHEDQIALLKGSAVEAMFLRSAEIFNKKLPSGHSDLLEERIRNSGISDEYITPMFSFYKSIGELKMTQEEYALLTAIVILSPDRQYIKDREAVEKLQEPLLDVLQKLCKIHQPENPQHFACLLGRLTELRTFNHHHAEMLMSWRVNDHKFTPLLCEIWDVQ
Sequence of Oxysterols receptor LXR-beta (Homo sapiens) (P55055 whole entry, looked up, the tested form may be a part): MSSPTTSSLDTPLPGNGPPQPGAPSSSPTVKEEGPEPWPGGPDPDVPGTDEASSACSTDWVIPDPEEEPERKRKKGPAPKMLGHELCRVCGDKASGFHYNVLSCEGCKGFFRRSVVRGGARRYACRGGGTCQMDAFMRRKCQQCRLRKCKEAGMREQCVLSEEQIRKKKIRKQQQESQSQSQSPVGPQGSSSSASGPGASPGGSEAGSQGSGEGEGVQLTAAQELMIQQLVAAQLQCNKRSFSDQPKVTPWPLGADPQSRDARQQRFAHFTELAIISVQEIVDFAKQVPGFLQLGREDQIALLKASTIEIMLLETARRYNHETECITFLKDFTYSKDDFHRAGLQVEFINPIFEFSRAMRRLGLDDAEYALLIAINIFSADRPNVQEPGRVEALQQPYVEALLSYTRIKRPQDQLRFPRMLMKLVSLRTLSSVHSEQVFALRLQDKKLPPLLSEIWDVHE

With `C1=COCCC1`, the call in [1], in [2], in test [3], in test [4], in test [5] and in test [6] was inactive. Moreover, the call in test [7], in [8], in test [9], in test [10], in test [11] and in [12] was inactive. Further, in test [13], the result was inactive.
Turning to `NC(=O)c1c(Cl)cccc1Cl`, the molecule was called inactive in test [1], in test [2], in test [3], in test [4], in test [5] and in test [14]. Further, the result in [15], in test [16] and in test [13] was inactive.
Take `CC(=N[Si](C)(C)C)O[Si](C)(C)C`: the molecule was classed as inactive in test [1], in [2], in [3], in test [4], in test [5] and in [6]. Also, the molecule was classed as inactive in test [7], in test [17], in test [8], in test [16], in test [11] and in test [13].
For the molecule `c1ccc2scnc2c1`, the outcome in test [1], in test [2], in test [3], in test [4], in [5] and in test [6] was inactive. The molecule was classed as inactive in test [17], in test [18], in test [10] and in test [13].
For `CCCCCCCCCOS(=O)(=O)O`, the outcome in test [1], in [2], in [3], in test [4], in test [6] and in test [16] was inactive. In addition, the call in [10] and in test [13] was inactive. Besides, in [5], the AC50 is 20.1 µM (active).
`CC(C)COC(=O)c1ccccc1`: the molecule was classed as inactive in [1], in test [2], in [3], in [4], in [5] and in test [6]. Moreover, the call in test [16] and in test [13] was inactive.
As to `O=C(C=Cc1ccccc1)OCCCc1ccccc1`, the call in test [1], in test [2], in [3], in [4], in [6] and in [7] was inactive. Besides, the call in [17], in test [8], in [18], in test [16], in test [11] and in test [12] was inactive. The molecule was called inactive in [13]. Further, the AC50 in test [5] is 15.3 µM (active).
With `CC(=O)C1=C(C)[C@@H]2C[C@@]3(C1)[C@H](C)CC[C@H]3C2(C)C`, the AC50 in [1] is 77.7 µM (active); in test [4] it was 161 µM (active); in test [5], 2.65 µM (active). Moreover, the molecule was classed as inactive in test [2], in [3], in test [6], in test [7], in test [15] and in [11]. Besides, the molecule was classed as inactive in test [12] and in test [13].
For the molecule `CCC(=O)OC/C=C(\C)CCC=C(C)C`, the result in test [1], in [2], in test [3], in test [4], in test [5] and in test [6] was inactive. Moreover, the outcome in test [7], in test [17], in [8], in [16], in test [10] and in test [13] was inactive.
For `O=C(O)c1cccc(Cl)n1`, the call in [1], in [2], in [3], in test [4], in [5] and in test [6] was inactive. The molecule was called inactive in test [7], in [9], in test [16], in [11] and in [13].
